Data taken from PubChem BioAssay (Tox21).
Inconclusive results are not listed. Entries that show only a call come without a potency. Active and inactive are the calls of the source. Calls come from the whole dose curve; as a rule, active = well fitted cell-killing curve with a large enough effect in the repeat runs; inconclusive = weak or mixed curves; inactive = flat fitted curve, though single readings scatter.

Assay: qHTS assay to identify small molecule antagonists of the estrogen receptor beta (ER-beta) signaling pathway - cell viability counter screen (AID 1259382); note: nearly all actives have a fitted effect of over 55% in size
Details: ER-beta-UAS-bla HEK293T viability, CellTiter-Glo luminescence, 16 h; series mostly up to 92.4 µM
From the text: U.S. Tox21 Program National Center for Advancing Translational Sciences [NCATS] NIH Chemical Genomics Center [NCGC] U.S. Environmental Protection Agency [EPA] National Institutes of Environmental Health Sciences [NIEHS] National Toxicology Program [NTP] U.S. Food and Drug Administration [FDA] Tox21 Assay Overview: Estrogen receptor (ER), a nuclear hormone receptor, plays an important role in development, metabolic homeostasis and reproduction. Two subtypes of ER, ER-alpha and ER-beta, have similar expression patterns with some uniqueness in both types. Endocrine disrupting chemicals (EDCs) and their interactions with steroid hormone receptors like ER causes disruption of normal endocrine function. To identify the compounds that inhibit ER signaling, an ER-beta-UAS-bla GripTite cell line (Life Technologies, Madison, WI, USA) containing a beta-lactamase reporter gene under the control of an UAS response element was used to screen Tox21 10K compound library. The cytotoxicity of the Tox21 compound library against the ER-beta-bla cell line was tested in parallel by measuring the cell viability using CellTiter-Glo assay in the same wells.
Tox21 Assay Protocol Summary: ER-beta-UAS-bla HEK293T cells were dispensed at 2,000 cells/4 uL of assay medium containing 2% charcoal stripped FBS per well into black wall/clear-bottom 1536-well plates using a Multidrop Combi (ThermoFisher Scientific, Waltham, MA) dispenser. After the assay plates were incubated at a 37C and 5% CO2 for 6 hr, 23 nL of compounds dissolved in DMSO, positive controls or DMSO only was transferred to the assay plate by a Pintool station (Kalypsys, San Diego, CA), followed by addition of 1 uL (1nM as final concentration) of 17-beta-estradiol (E2) in assay medium using a Flying Reagent Dispenser (FRD, Aurora Discovery, San Diego, CA). The plates were incubated at 37C and 5% CO2 for 16 hr. Then 1 uL of LiveBLAzer B/G FRET substrate was added using a Flying Reagent Dispenser, the plates were incubated at room temperature for 2 hours, and fluorescence intensity was measured by an Envision plate reader (PerkinElmer, Shelton, CT). For cell viability readout that measures cytotoxicity, 4 uL/well of CellTiter-Glo reagent was added into the assay plates using a FRD. After 30 min incubation at room temperature, the luminescence intensity in the plates was measured using a ViewLux (PerkinElmer) plate reader.

SMILES	Potency
COCCl	inactive
BrCCBr	inactive
OC(O)C(Cl)(Cl)Cl	inactive
CCC12COCN1COC2	inactive
Cc1ccc(N)cc1Cl	inactive
CNC(=O)Oc1ccccc1OC(C)C	inactive
C#CC(C)(C)NC(=O)c1cc(Cl)cc(Cl)c1	inactive
O=c1n(Cl)c(=O)n(Cl)c(=O)n1Cl	inactive
O=C1CCCN1	inactive
c1cc2c3c(cccc3c1)CC2	inactive
CCCCN(CC)C(=O)SCCC	inactive
CON(C)C(=O)Nc1ccc(Cl)c(Cl)c1	inactive
Cc1cc(-c2cc(C)c(N)c(C)c2)cc(C)c1N	inactive
O=NN1CCCC1	inactive
c1ccc2c(c1)Oc1ccccc1O2	inactive
CC(C)C#N	inactive
CC(C)OC(=O)Nc1cccc(Cl)c1	inactive
c1ccc(-c2ccccc2)cc1	inactive
CCC(C)(CC)c1cc(NC(=O)c2c(OC)cccc2OC)on1	inactive
CN(C)N=O	inactive

SMILES	Potency
O=[N+]([O-])c1ccc([As](=O)(O)O)cc1	inactive
O=C(NC(=O)c1c(F)cccc1F)Nc1cc(Cl)c(OC(F)(F)C(F)C(F)(F)F)cc1Cl (stereo not given)	inactive
C=C(C)CCl	inactive
Nc1ccccc1C(=O)O	inactive
COC(=O)NC(=S)Nc1ccccc1NC(=S)NC(=O)OC	inactive
NCCc1ccc(O)cc1	inactive
CCNc1nc(NC(C)(C)C)nc(SC)n1	inactive
ClCc1cccnc1	inactive
CC(C)=C[C@@H]1[C@@H](C(=O)OCc2coc(Cc3ccccc3)c2)C1(C)C	inactive
CC(C)(C)C(O)(CCc1ccc(Cl)cc1)Cn1cncn1 (stereo not given)	inactive
Cc1ccc([N+](=O)[O-])cc1C	inactive
CC(=O)C=C(C)C	inactive
Clc1ccccc1Cl	inactive
CCOP(OCC)OCC	inactive
C[C@]12CC[C@H]3[C@@H](CC[C@@]45O[C@@H]4C(O)=C(C#N)C[C@]35C)[C@@H]1CC[C@@H]2O	inactive
CCC[CH2][Sn]([Cl])([Cl])[Cl]	inactive
O=c1ccc(=O)[nH][nH]1	inactive
O=S(=O)(c1ccc(O)cc1)c1ccc(O)cc1	inactive
Clc1ccc(Cl)cc1	inactive
Nc1ccc(Oc2ccc(N)cc2)cc1	inactive
